# Measurements reported in the supplement of paper PMC6555819.
# System: RARg:RXRa (NR concentration 270 nM, RXRa partner concentration 90 nM)
# Test: PBM binding z-score (relative to random genomic background probes); higher = stronger binding; sequences stand for … in GC…GCGATTGACAGCGTAGAATGAAGG
# Summary of the method: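 Antibodies against each partner of ligand-free nuclear receptor dimers (one per run) detected binding on custom Agilent 4×180K protein-binding microarrays after 1 h incubation. The double-stranded probes had 34-nt variable regions carrying direct-repeat seeds, single-nucleotide variants, half-site ablations and random human genomic background sequences. Binding z-scores, from regression-normalized fluorescence, use the random background probes as reference.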
row,Sequence,PBM binding z-score
1,ATATGTAGGTTTCATCCGGGTCATTCAGGCTATG,1.62
2,CCTACTGGGTCAAGGTCATTGATCAGTCAAAGCA,5.77
3,AGTCAAAGTTAACTAGGTAACGTAAGATTCAGCT,0.302
4,CCTACTGGGCCATTTAGAGGTCATTGATCATATG,4.06
5,CCTTACGGCTCACTGACAGGTTATAGCATTTGGA,0.216
6,CCTAGCAGGCCAACCTGGGTCACTCAAGGCTTGA,1.54
7,GCATATAGGTAATACAATGTGAAAGTCCGATTGT,0.415
8,ATCTAAAGGTCGAGGTGAGTATAGAGAAAGGGAA,4.54
9,ATCTCTAGGTAAAGATAATTCAGTGAATGCAAAT,0.658
10,ATCGAAAGGTCGACGAGGTGAGCATACACCGTTT,4.4
11,ATCCCTAGGTAAAAGTTCAGTGAATCCCGAGGAT,1.53
12,CGTCCAAGGTCAGCAGGTCAGTGAAAGCGACGTG,6.35
13,CCTGCTGGGCCATCAGGTCATTGATATCAACGTT,2.06
14,GCAGATAGGTAATACAAGGTGAAAGTCCGATTGT,0.57
15,TCTCGGAGGACACGAAAGGTCAGGGCTCGACATC,4.98
16,CGAACTTGGTCATCCAGGACAGTGAATACATTGA,0.874
17,TCATATAGGTCAAGGTGAAAGTCGAACGATATGA,5.31
18,TCATATAGGTAAACAGGTGAAAATCCGTAAGTTA,0.838
19,ACAAGTTGGTCAGCTGAGGTCACACACAATTCGG,4.2
20,CCTACTGGGCCATCAGGACATTGATATCAACGTT,0.263
21,TCTATTAGTTGAGTAGGGCAACCGAAACAGCGGA,0.16
22,CGAACGAGGGCATGAGATGATAGCAAATGCCGAT,1.28
